# From PubChem BioAssay (NCI)
# About 83,000 compounds went through this panel and 20% of them were active in at least one assay; those are over-represented in the sample as a whole.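 Results are percent growth after 48 hours of single-concentration exposure. 100 means growth as in untreated cells, lower positive values show inhibition; negative values down to -100 show cell death.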 A number with no mark means an inactive call. The source made the active and inactive calls. The calls were made as follows: active = growth percent below 10; inactive = the rest.
# Assays:
# Assay in all cases: NCI-60 one-dose screen, 48 h (100 = growth as untreated, 0 = no growth, -100 = all killed)
# Conditions in all cases: 10 µM unless noted
# NCI-H23 lung = system: NCI-H23 lung
# NCI-H322M lung = system: NCI-H322M lung
# HOP-62 NSCLC = system: HOP-62 NSCLC
# NCI-H460 lung = system: NCI-H460 lung
# HOP-92 NSCLC = system: HOP-92 NSCLC
# NCI-H522 lung = system: NCI-H522 lung
# A549/ATCC NSCLC = system: A549/ATCC NSCLC
# 786-0 renal = system: 786-0 renal
# COLO 205 colon = system: COLO 205 colon
# DU-145 prostate = system: DU-145 prostate
# K-562 leukemia = system: K-562 leukemia
# MALME-3M melanoma = system: MALME-3M melanoma
# MDA-MB-231 breast = system: MDA-MB-231 breast
# RXF 393 renal = system: RXF 393 renal
# SF-268 CNS = system: SF-268 CNS
# SF-295 CNS = system: SF-295 CNS
# SF-539 CNS = system: SF-539 CNS
# UACC-257 melanoma = system: UACC-257 melanoma
# M14 melanoma = system: M14 melanoma
# HCT-15 colon = system: HCT-15 colon
SMILES,growth (NCI-H23 lung),growth (NCI-H322M lung),growth (HOP-62 NSCLC),growth (NCI-H460 lung),growth (HOP-92 NSCLC),growth (NCI-H522 lung),growth (A549/ATCC NSCLC),growth (786-0 renal),growth (COLO 205 colon),growth (DU-145 prostate),growth (K-562 leukemia),growth (MALME-3M melanoma),growth (MDA-MB-231 breast),growth (RXF 393 renal),growth (SF-268 CNS),growth (SF-295 CNS),growth (SF-539 CNS),growth (UACC-257 melanoma),growth (M14 melanoma),growth (HCT-15 colon)
CCOC(=O)c1c(C=O)nc2ccccc2c1/C=C/c1ccc(Cl)cc1,100%,99.8%,103%,100%,92.8%,78.8%,96.4%,106%,119%,96.3%,61.7%,100%,87.7%,99.5%,91.2%,101%,90.9%,105%,91.6%,89.6%
O=C(Nc1ccc(N2CCNCC2)cn1)c1[nH]ncc1Nc1ncnc2sccc12,18.4%,59.1%,73%,43.1%,52.5%,-3.84% (active),4.12% (active),-43.6% (active),29%,41.9%,-60.1% (active),-67.7% (active),-35.8% (active),46.6%,40.8%,97.3%,-28.8% (active),69.8%,-61.3% (active),69.7%
COc1ccc(C)c2sc(N(Cc3cccnc3)C(=O)c3ccc(C#N)cc3)nc12,7.42% (active),6.37% (active),7.67% (active),-24.4% (active),-3.64% (active),-22.2% (active),6.76% (active),-12.2% (active),1.84% (active),17.3%,4.61% (active),-15.2% (active),-4% (active),-31% (active),10.9%,-28.9% (active),-26% (active),-15.5% (active),4.95% (active),17.5%
Oc1c(CN2CCN(c3ccccc3F)CC2)cc(Br)c2cccnc12,44.6%,16.7%,-75% (active),-73.1% (active),-5.84% (active),-65% (active),-65% (active),-83.5% (active),-8.74% (active),-32% (active),1.01% (active),-58.2% (active),-33.5% (active),-57.5% (active),0.474% (active),-72.5% (active),-90.5% (active),11.3%,-3.56% (active),-4.53% (active)
CC(=O)c1ccc(Cc2ccc(C(C)=O)s2)s1,103%,92.1%,104%,94.3%,102%,95.8%,105%,102%,119%,113%,94.1%,106%,99.8%,104%,101%,114%,94.1%,111%,107%,99%
COc1cc(/C=C2\CN(S(=O)(=O)c3ccccc3)C/C(=C\c3cc(CN4CCCC4)c(O)c(OC)c3)C2=O)cc(CN2CCCC2)c1O,-57.8% (active),21.4%,-4.65% (active),-30.7% (active),-11.3% (active),-26.3% (active),19.9%,4.02% (active),-30.4% (active),-16.7% (active),8.41% (active),-51.6% (active),-32.7% (active),-65.4% (active),12.9%,-34.2% (active),-46.6% (active),40.1%,-19.2% (active),50.3%
CCN1C(=O)N(c2ccccc2)C2Nn3c(s/c(=C4\C(=O)N(C(C)C)c5ccccc54)c3=O)=NC21 (stereo not given),104%,108%,98.5%,108%,113%,92.1%,104%,101%,111%,120%,100%,98.7%,99.4%,112%,98.7%,98.4%,100%,104%,109%,108%
COC(=O)C1=Nc2ccc(F)cc2/C1=C/c1sc(=S)[nH]c1O,28.6%,29%,18.6%,3.2% (active),22.9%,-33.3% (active),17.7%,9.99% (active),-2.37% (active),11.9%,8.26% (active),60.8%,16.8%,30.4%,13.1%,13.8%,-26.6% (active),45.9%,2.31% (active),10.7%
COc1ccc(-c2nsc3c2NC(=O)CC3c2cccc(OC)c2)cc1 (stereo not given),43.3%,57%,39.1%,17.6%,49.9%,25.5%,37.1%,49.6%,-11.7% (active),13.7%,18.9%,41.5%,73.3%,16.8%,62.3%,15.5%,13%,74.7%,28.6%,26.4%
O=C(c1nc2ccccc2[nH]1)C1C(c2ccc([N+](=O)[O-])cc2)C2CC3CCCCC3N2[C@@]12C(=O)Nc1cc(Cl)ccc12 (stereo not given in full),26.2%,47.6%,41.3%,11.2%,20.1%,34.7%,18.5%,38.5%,22.2%,51.3%,12.2%,15%,26.6%,14.7%,41.3%,16.5%,40.4%,25.7%,21.2%,11%
O=c1oc2ccc(I)cc2c(=O)n1-c1ccc(I)cc1F,4.94% (active),7.17% (active),-8.24% (active),0.977% (active),-10.4% (active),-16.1% (active),6.24% (active),2.44% (active),44.5%,15.8%,5.58% (active),-27.7% (active),-9.68% (active),-3.51% (active),8.4% (active),-56.6% (active),2.15% (active),-20.3% (active),-2.96% (active),2% (active)
Fc1cccc(COc2ccc(Nc3ncnc4onc(-c5ccccc5)c34)cc2)c1,18.1%,23.1%,33.4%,2.61% (active),46.3%,5.66% (active),19.9%,8.18% (active),8.73% (active),-29.8% (active),12.1%,41%,13.8%,-26.6% (active),29.2%,2.77% (active),-42.4% (active),54.8%,-23% (active),20.2%
CC(C)[C@H](NC(=O)Cn1cc(C(=O)O)nn1)C(=O)O,97.3%,99.9%,108%,106%,99.2%,104%,97%,104%,119%,114%,118%,101%,97.6%,112%,115%,93%,105%,99.6%,108%,100%
O=C(CCc1nnc2sc(COc3ccccc3)nn12)c1nc2ncccc2[nH]1,85.4%,91.9%,90.7%,93.3%,93.6%,79.4%,107%,108%,107%,106%,107%,91.4%,91.8%,98.4%,96%,103%,100%,98.9%,95.6%,100%
O=S1(=O)N(Cc2ccccc2)[C@@H](Cc2ccccc2)C2O[C@H]2[C@H](Cc2ccccc2)N1Cc1ccccc1 (stereo not given in full),37.6%,84.9%,53.6%,9.31% (active),114%,49.3%,44.1%,40.6%,61.8%,34.3%,23.4%,67.8%,24.2%,45.2%,57.8%,38%,38.6%,39.1%,72.6%,26.1%
